In PubChem BioAssay (NCI):
Compounds without any hit were thinned out: in the full panel of roughly 83,000, 20% have a hit.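 Growth was measured after 48 h exposure to one concentration of compound in 96-well plates. Values under 10 count as active.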 A number with no mark means an inactive call. Active and inactive are the calls of the source.

Columns and labels:
Assay in all cases: NCI-60 one-dose screen, 48 h (100 = growth as untreated, 0 = no growth, -100 = all killed)
[1] = tested on: HCT-15 colon; settings: 10 µM unless noted
[2] = tested on: HT29 colon; settings: 10 µM unless noted
[3] = tested on: SNB-19 CNS; settings: 10 µM unless noted
[4] = tested on: U251 CNS; settings: 10 µM unless noted
[5] = tested on: PC-3 prostate; settings: 10 µM unless noted
[6] = tested on: SK-MEL-5 melanoma; settings: 10 µM unless noted
[7] = tested on: UACC-62 melanoma; settings: 10 µM unless noted
[8] = tested on: LOX IMVI melanoma; settings: 10 µM
[9] = tested on: SK-MEL-28 melanoma; settings: 10 µM unless noted

Compound | growth [1] | growth [2] | growth [3] | growth [4] | growth [5] | growth [6] | growth [7] | growth [8] | growth [9]
Clc1cccc(N/N=C/c2c[nH]c3ccc(Br)cc23)n1 | 22.3% | 23.6% | 20.5% | 17.1% | 7.77% (active) | 40.3% | 1.6% (active) | -60.9% (active) | 49.1%
CC12CC[C@@H]3[C@]4(C)COC(c5cn[nH]c5-c5ccc(Cl)cc5)O[C@@H]4CC[C@@]3(C)[C@@H]1CC(C1=CCOC1=O)O2 (some centres not stated) | 36.2% | 22% | 54.5% | 50% | 19.4% | 16.5% | 33.4% | 46.2% | 39.2%
Cn1cc(-c2cc3nc(-c4cn(C)c5ncccc45)cc(N)n3n2)c2ccccc21 | 9.76% (active) | -6.2% (active) | 37.7% | -8.69% (active) | 27.2% | -69.3% (active) | -0.244% (active) | -56.8% (active) | -22.5% (active)
CC(C)c1sc(NC(=O)c2cc(NC(=O)c3cc(NC(=O)c4cscn4)cn3C)cn2C)nc1C(=O)NCCCN(C)C | 98.6% | 2.45% (active) | -9.66% (active) | -38.4% (active) | -26.3% (active) | -3.44% (active) | -73.5% (active) | -94% (active) | -16.3% (active)
Cc1ccccc1[C@H]1C(C(=O)c2ccc(Cl)cc2)C2(N[C@@H]1c1ccccc1)C(=O)Nc1ccccc12 (some centres not stated) | -14% (active) | -88.7% (active) | 16.2% | -58.1% (active) | -22.6% (active) | -72.2% (active) | -83.5% (active) | -100% (active) | -34.3% (active)
CN(C)CCCNC(=O)c1cc(NC(=O)c2cc(NC(=O)c3ccc(/C=C/c4ccccc4)cc3)cn2C)cn1C | 44.3% | 2.73% (active) | 78% | -14.9% (active) | 46.6% | 40.3% | 10.1% | -86.1% (active) | 60.2%
Cc1ccccc1[C@H]1C(C(=O)c2ccc(Cl)cc2)C2(N[C@@H]1c1ccccc1)C(=O)Nc1ccc(Br)cc12 (some centres not stated) | 7.15% (active) | -58.6% (active) | 38.4% | -3.71% (active) | -4.58% (active) | 35.3% | 11.2% | -95.3% (active) | 41%
C=C1CCC2C3(C)COC(c4ccccc4)OC3CCC2(C)C1CC(NCc1ccccc1)C1=CCOC1=O (configuration not stated) | 87.1% | 73.5% | 73.6% | 77.3% | 31.6% | 69.9% | 70.1% | 74.3% | 94.2%
CC(C)(C)OC(=O)/C=C/c1cccc2c1C(=O)NC(C)(c1cc3cc(Cl)ccc3oc1=O)N2 (configuration not stated) | 40.3% | 44.3% | 42.1% | 42.4% | 12.5% | 28.4% | 36% | 41.1% | 53.7%
N/N=C(\N)c1c(N)nc(=S)[nH]c1-c1ccc(Cl)cc1Cl | 111% | 111% | 93.4% | 104% | 96.8% | 108% | 93.8% | 106% | 116%
O=C(Cn1c(/C=C/c2ccccc2)nc2ccccc2c1=O)Nc1ccccc1 | 76.6% | 98.5% | 67.8% | 35.8% | 76.1% | 97.3% | 90.1% | 43.2% | 111%
COc1ccc(/C=C/c2nc3ccccc3c(=O)n2CC(=O)Nc2ccc(Cl)cc2)cc1 | 75.2% | 38.7% | 77.4% | 10.9% | 48.3% | 89% | 73.3% | 36.5% | 93%
CC(/C=C1\SC(=S)N(CCCC(=O)NC(CC(C)C)C(=O)O)C1=O)=C\c1ccccc1 (configuration not stated) | 98.6% | 119% | 93.8% | 79.6% | 55.9% | 88.1% | 76% | 53.2% | 94.8%
Cn1cc(-c2cc(N)n3nc(-c4cn(C)c5ncc(Br)cc45)cc3n2)c2cc(Br)cnc21 | -76.6% (active) | -85% (active) | 10% | -62.1% (active) | 1.06% (active) | 34.8% | -82.3% (active) | -100% (active) | -49.9% (active)
C=C1CC[C@@H]2[C@]3(C)COC(c4cn[nH]c4-c4cccc(Cl)c4)O[C@@H]3CC[C@@]2(C)[C@@H]1C/C=C1/C(=O)OCC1O (some centres not stated) | -59.2% (active) | 0.309% (active) | 5.54% (active) | -85.8% (active) | -0.106% (active) | -79.6% (active) | -86.9% (active) | -100% (active) | -76.6% (active)
CC(=O)c1cccc(NC(=O)CCC(=O)NS(=O)(=O)c2ccc(C)cc2)c1 | 107% | 106% | 98.5% | 104% | 105% | 109% | 102% | 104% | 108%
Cc1ccc([C@H]2C(C(=O)c3ccc(Cl)cc3)C3(N[C@@H]2c2ccccc2)C(=O)Nc2ccccc23)cc1 (some centres not stated) | 35.6% | 17.8% | 41% | 48.6% | 2.35% (active) | 34.3% | 13.4% | 25.5% | 32.8%
Cn1cc(-c2cc(N)n3nc(-c4c[nH]c5ccccc45)cc3n2)c2cccnc21 | -10.2% (active) | -38.1% (active) | 59.9% | 20% | 5.88% (active) | 23.1% | -84% (active) | -85.8% (active) | -81.6% (active)
